# Structures can show the parent of a compound that is named as a salt. Whole data set: some 1,500 compounds, median “Excess HSA synergy score (sum over dose matrix of excess over highest single agent)” near 43, cut for the lowest 2% near -900. This excerpt belongs to a sample that is enriched for the lowest values.
# Tested on: PEO-1
# Experiment: Excess HSA synergy score (sum over dose matrix of excess over highest single agent) (score (summed % response)); higher = less synergy / more antagonism (negative = synergy)
# Details: 72 h, read-out: viability/apoptosis luminescence (CellTiter-Glo or Caspase3-Glo / not stated per table)
# [1] = matrix design: 6x6, 5-fold dilutions (primary screen)
# [2] = matrix design: 10x10, 9-step dilutions (confirmatory)
SMILES,Excess HSA synergy score [1],Excess HSA synergy score [2]
CC(C)(O)CC[C@@H](O)[C@](C)(O)[C@H]1CC[C@@]2(O)C3=CC(=O)[C@@H]4C[C@@H](O)[C@@H](O)C[C@]4(C)[C@H]3CC[C@]12C [20-hydroxyecdysone] + CC[C@H](NC(=O)[C@H](C)NC)C(=O)N1C[C@@H](O)C[C@H]1Cc1c(-c2[nH]c3cc(F)ccc3c2C[C@@H]2C[C@H](O)CN2C(=O)[C@H](CC)NC(=O)[C@H](C)NC)[nH]c2cc(F)ccc12 [Birinapant],229,
CN1C(=O)C(Cc2c[nH]c3ccccc23)NC1=S (stereo not drawn) [Necrostatin-1] + CC[C@H](NC(=O)[C@H](C)NC)C(=O)N1C[C@@H](O)C[C@H]1Cc1c(-c2[nH]c3cc(F)ccc3c2C[C@@H]2C[C@H](O)CN2C(=O)[C@H](CC)NC(=O)[C@H](C)NC)[nH]c2cc(F)ccc12 [Birinapant],340,
CCC(C)SSc1ncc[nH]1 (stereo not drawn) + CC[C@H](NC(=O)[C@H](C)NC)C(=O)N1C[C@@H](O)C[C@H]1Cc1c(-c2[nH]c3cc(F)ccc3c2C[C@@H]2C[C@H](O)CN2C(=O)[C@H](CC)NC(=O)[C@H](C)NC)[nH]c2cc(F)ccc12 [Birinapant],79.6,
COCC[n+]1c2c(n(Cc3cnccn3)c1C)C(=O)c1ccccc1C2=O [Sepantronium bromide] + CC[C@H](NC(=O)[C@H](C)NC)C(=O)N1C[C@@H](O)C[C@H]1Cc1c(-c2[nH]c3cc(F)ccc3c2C[C@@H]2C[C@H](O)CN2C(=O)[C@H](CC)NC(=O)[C@H](C)NC)[nH]c2cc(F)ccc12 [Birinapant],55.3,281
Clc1ccc(-c2nc3sccn3c2/C=N/OCc2ccc(Cl)c(Cl)c2)cc1 + CC[C@H](NC(=O)[C@H](C)NC)C(=O)N1C[C@@H](O)C[C@H]1Cc1c(-c2[nH]c3cc(F)ccc3c2C[C@@H]2C[C@H](O)CN2C(=O)[C@H](CC)NC(=O)[C@H](C)NC)[nH]c2cc(F)ccc12 [Birinapant],56.2,
CS(=O)(=O)Oc1ccc2c(NC(N)=O)c(C(=O)c3ccc(Cl)cc3Cl)oc2c1 [Lirimilast] + CC[C@H](NC(=O)[C@H](C)NC)C(=O)N1C[C@@H](O)C[C@H]1Cc1c(-c2[nH]c3cc(F)ccc3c2C[C@@H]2C[C@H](O)CN2C(=O)[C@H](CC)NC(=O)[C@H](C)NC)[nH]c2cc(F)ccc12 [Birinapant],-20.9,
O=c1ccn(C2OC(CO)C(O)C2F)c(=O)[nH]1 (stereo not drawn) + CC[C@H](NC(=O)[C@H](C)NC)C(=O)N1C[C@@H](O)C[C@H]1Cc1c(-c2[nH]c3cc(F)ccc3c2C[C@@H]2C[C@H](O)CN2C(=O)[C@H](CC)NC(=O)[C@H](C)NC)[nH]c2cc(F)ccc12 [Birinapant],232,
Cc1c(CN2CCN(S(C)(=O)=O)CC2)sc2c(N3CCOCC3)nc(-c3cnc(N)nc3)nc12 + CC[C@H](NC(=O)[C@H](C)NC)C(=O)N1C[C@@H](O)C[C@H]1Cc1c(-c2[nH]c3cc(F)ccc3c2C[C@@H]2C[C@H](O)CN2C(=O)[C@H](CC)NC(=O)[C@H](C)NC)[nH]c2cc(F)ccc12 [Birinapant],87.6,
N#CC1(c2cccc(C(=O)Nc3cc(Oc4ccc5nc(NC(=O)C6CC6)sc5n4)ccc3F)c2Cl)CC1 [Takeda-6d] + CC[C@H](NC(=O)[C@H](C)NC)C(=O)N1C[C@@H](O)C[C@H]1Cc1c(-c2[nH]c3cc(F)ccc3c2C[C@@H]2C[C@H](O)CN2C(=O)[C@H](CC)NC(=O)[C@H](C)NC)[nH]c2cc(F)ccc12 [Birinapant],135,
COc1cccc2c(NCc3ccccc3)nc(-n3c(N)nc4ccccc43)nc12 + CC[C@H](NC(=O)[C@H](C)NC)C(=O)N1C[C@@H](O)C[C@H]1Cc1c(-c2[nH]c3cc(F)ccc3c2C[C@@H]2C[C@H](O)CN2C(=O)[C@H](CC)NC(=O)[C@H](C)NC)[nH]c2cc(F)ccc12 [Birinapant],17,
COc1ccc(-c2c(-c3ccc(O)cc3O)n[nH]c2C)cc1 + CC[C@H](NC(=O)[C@H](C)NC)C(=O)N1C[C@@H](O)C[C@H]1Cc1c(-c2[nH]c3cc(F)ccc3c2C[C@@H]2C[C@H](O)CN2C(=O)[C@H](CC)NC(=O)[C@H](C)NC)[nH]c2cc(F)ccc12 [Birinapant],59.5,
CCCCCNC(=O)N1CCC(CN(Cc2ccc(Cl)cc2)Cc2ccc([N+](=O)[O-])s2)C1 (stereo not drawn) + CC[C@H](NC(=O)[C@H](C)NC)C(=O)N1C[C@@H](O)C[C@H]1Cc1c(-c2[nH]c3cc(F)ccc3c2C[C@@H]2C[C@H](O)CN2C(=O)[C@H](CC)NC(=O)[C@H](C)NC)[nH]c2cc(F)ccc12 [Birinapant],-0.0169,
Cc1cc(Nc2cc(CN3CCOCC3)c3nc(C)c(Cc4ccc(Cl)cc4F)n3n2)n[nH]1 [Gandotinib] + CC[C@H](NC(=O)[C@H](C)NC)C(=O)N1C[C@@H](O)C[C@H]1Cc1c(-c2[nH]c3cc(F)ccc3c2C[C@@H]2C[C@H](O)CN2C(=O)[C@H](CC)NC(=O)[C@H](C)NC)[nH]c2cc(F)ccc12 [Birinapant],66.5,
COc1cc2c(Nc3ccc(Cl)c(Cl)c3F)ncnc2cc1OC[C@@H]1C[C@@H]2CN(C)C[C@@H]2C1 + CC[C@H](NC(=O)[C@H](C)NC)C(=O)N1C[C@@H](O)C[C@H]1Cc1c(-c2[nH]c3cc(F)ccc3c2C[C@@H]2C[C@H](O)CN2C(=O)[C@H](CC)NC(=O)[C@H](C)NC)[nH]c2cc(F)ccc12 [Birinapant],-5.11,
O=C(Nc1nc2cccc(-c3ccc(CN4CCS(=O)(=O)CC4)cc3)n2n1)C1CC1 [Filgotinib] + CC[C@H](NC(=O)[C@H](C)NC)C(=O)N1C[C@@H](O)C[C@H]1Cc1c(-c2[nH]c3cc(F)ccc3c2C[C@@H]2C[C@H](O)CN2C(=O)[C@H](CC)NC(=O)[C@H](C)NC)[nH]c2cc(F)ccc12 [Birinapant],94.7,
CN1CCCN=C1/C=C/c1cccs1 [Pyrantel pamoate] + CC[C@H](NC(=O)[C@H](C)NC)C(=O)N1C[C@@H](O)C[C@H]1Cc1c(-c2[nH]c3cc(F)ccc3c2C[C@@H]2C[C@H](O)CN2C(=O)[C@H](CC)NC(=O)[C@H](C)NC)[nH]c2cc(F)ccc12 [Birinapant],18.2,
CCC1=C[C@@H]2CN(C1)Cc1c([nH]c3ccccc13)[C@@](C(=O)OC)(c1cc3c(cc1OC)N(C)[C@H]1[C@@](O)(C(=O)OC)[C@H](OC(C)=O)[C@]4(CC)C=CCN5CC[C@]31[C@@H]54)C2 [Vinorelbine] + CC[C@H](NC(=O)[C@H](C)NC)C(=O)N1C[C@@H](O)C[C@H]1Cc1c(-c2[nH]c3cc(F)ccc3c2C[C@@H]2C[C@H](O)CN2C(=O)[C@H](CC)NC(=O)[C@H](C)NC)[nH]c2cc(F)ccc12 [Birinapant],91.9,
Nc1cc(C(F)(F)F)c(-c2cc(N3CCOCC3)nc(N3CCOCC3)n2)cn1 + CC[C@H](NC(=O)[C@H](C)NC)C(=O)N1C[C@@H](O)C[C@H]1Cc1c(-c2[nH]c3cc(F)ccc3c2C[C@@H]2C[C@H](O)CN2C(=O)[C@H](CC)NC(=O)[C@H](C)NC)[nH]c2cc(F)ccc12 [Birinapant],242,
O[C@@H](CNC[C@H](O)[C@H]1CCc2cc(F)ccc2O1)[C@@H]1CCc2cc(F)ccc2O1 (racemic) [rac Nebivolol hydrochloride] + CC[C@H](NC(=O)[C@H](C)NC)C(=O)N1C[C@@H](O)C[C@H]1Cc1c(-c2[nH]c3cc(F)ccc3c2C[C@@H]2C[C@H](O)CN2C(=O)[C@H](CC)NC(=O)[C@H](C)NC)[nH]c2cc(F)ccc12 [Birinapant],50.2,
C/C=C1\NC(=O)[C@H]2CSSCC/C=C/[C@H](CC(=O)N[C@H](C(C)C)C(=O)N2)OC(=O)[C@H](C(C)C)NC1=O [Romidepsin] + CC[C@H](NC(=O)[C@H](C)NC)C(=O)N1C[C@@H](O)C[C@H]1Cc1c(-c2[nH]c3cc(F)ccc3c2C[C@@H]2C[C@H](O)CN2C(=O)[C@H](CC)NC(=O)[C@H](C)NC)[nH]c2cc(F)ccc12 [Birinapant],-212,-1300
COc1cccc2nc(-c3cccs3)nc(NN3C(=O)C=C(C)C3=O)c12 + CC[C@H](NC(=O)[C@H](C)NC)C(=O)N1C[C@@H](O)C[C@H]1Cc1c(-c2[nH]c3cc(F)ccc3c2C[C@@H]2C[C@H](O)CN2C(=O)[C@H](CC)NC(=O)[C@H](C)NC)[nH]c2cc(F)ccc12 [Birinapant],-105,-1130
c1ccc(CNc2nc(NCc3ccccc3)c3ccccc3n2)cc1 + CC[C@H](NC(=O)[C@H](C)NC)C(=O)N1C[C@@H](O)C[C@H]1Cc1c(-c2[nH]c3cc(F)ccc3c2C[C@@H]2C[C@H](O)CN2C(=O)[C@H](CC)NC(=O)[C@H](C)NC)[nH]c2cc(F)ccc12 [Birinapant],-180,
COc1cc(C(C)=O)ccc1OCCCN1CCC(c2noc3cc(F)ccc23)CC1 [Iloperidone] + CC[C@H](NC(=O)[C@H](C)NC)C(=O)N1C[C@@H](O)C[C@H]1Cc1c(-c2[nH]c3cc(F)ccc3c2C[C@@H]2C[C@H](O)CN2C(=O)[C@H](CC)NC(=O)[C@H](C)NC)[nH]c2cc(F)ccc12 [Birinapant],75,
NS(=O)(=O)OC[C@@H]1C[C@@H](n2ccc3c(N[C@H]4CCc5ccccc54)ncnc32)C[C@@H]1O + CC[C@H](NC(=O)[C@H](C)NC)C(=O)N1C[C@@H](O)C[C@H]1Cc1c(-c2[nH]c3cc(F)ccc3c2C[C@@H]2C[C@H](O)CN2C(=O)[C@H](CC)NC(=O)[C@H](C)NC)[nH]c2cc(F)ccc12 [Birinapant],-120,-1280
